Results reported in PubChem BioAssay.
Activity calls are given as the source filed them. Unless noted, how the calls were made is not given here.

How the values were obtained:
[1] = HepG2 liver cancer cell viability effects, profiling panel, resazurin fluorescence, 24 h, PK04 Diversity Set (AID 1172); conditions: higher = more signal; further: test concentration not given here
[2] = basal S. cerevisiae growth modulation, no modifier, primary screen, OD600, strain BY4716, 24 h, basal condition (AID 1173); conditions: OD600, 24 h, higher = more signal, called active from +8 up or from −8 down
[3] = MM1S myeloma cell viability, profiling panel, resazurin fluorescence, basal, 24 h, PK04 Diversity Set (AID 1174); conditions: higher = more signal, called active from +8 up or from −8 down;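 further: MM1S multiple myeloma cell line; test concentration not given here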
[4] = target: Dihydroorotate dehydrogenase (quinone), mitochondrial (Plasmodium falciparum (isolate 3D7)) (UniProt Q08210); experiment: PfDHODH enzyme inhibitors, primary screen, biochemical, C-terminal His tag, absorbance 600 nm (AID 1175); conditions: DCIP absorbance 600 nm, higher = more signal, called active from +8 up or from −8 down;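 further: recombinant parasite enzyme with a five histidine tag at its C terminus; test concentration not given here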
Dihydroorotate dehydrogenase (quinone), mitochondrial (Plasmodium falciparum (isolate 3D7)), sequence (Q08210 whole entry, looked up): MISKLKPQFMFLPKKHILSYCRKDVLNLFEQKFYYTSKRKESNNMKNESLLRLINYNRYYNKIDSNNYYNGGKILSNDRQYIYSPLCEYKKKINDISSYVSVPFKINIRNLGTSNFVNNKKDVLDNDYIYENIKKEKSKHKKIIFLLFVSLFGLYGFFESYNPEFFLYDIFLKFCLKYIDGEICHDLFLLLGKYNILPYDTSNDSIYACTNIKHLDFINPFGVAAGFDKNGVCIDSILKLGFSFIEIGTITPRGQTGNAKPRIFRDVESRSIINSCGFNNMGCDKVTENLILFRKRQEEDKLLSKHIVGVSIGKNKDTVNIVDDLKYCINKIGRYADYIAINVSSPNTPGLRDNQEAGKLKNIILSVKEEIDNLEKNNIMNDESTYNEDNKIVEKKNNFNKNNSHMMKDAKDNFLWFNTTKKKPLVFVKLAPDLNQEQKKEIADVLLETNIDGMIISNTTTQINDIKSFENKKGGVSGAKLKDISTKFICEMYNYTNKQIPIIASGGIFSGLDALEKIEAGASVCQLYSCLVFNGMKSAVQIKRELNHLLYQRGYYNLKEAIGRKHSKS

[5] = P. aeruginosa biofilm formation inhibitors, primary screen, strain PAO1, LB-PBS medium, absorbance 600 nm (AID 1176); further: test concentration not given here; conditions: P. aeruginosa PAO1 growth/biofilm, A600, 12 h; higher = more signal
[6] = S. cerevisiae RM11-1a growth modifiers, primary screen, strain RM11-1a, OD600, basal, 24 h (AID 1177); conditions: OD600, 24 h, higher = more signal, called active from +8 up or from −8 down;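 further: cultures grown under basal conditions with no added stressor; test concentration not given here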
[7] = E. coli acrAB mutant growth effects, primary screen, E. coli filamentation inducers, strain DRC39, OD650, 24 h (AID 1178); conditions: higher = more signal, called active from +8 up or from −8 down;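 further: growth measured as culture turbidity by optical density at 650 nm; test concentration not given here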
[8] = E. coli acrAB mutant growth effects, primary screen, E. coli filamentation inducers, strain DRC39, OD650, 48 h (AID 1179);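 further: screen aims at cell division blockers that make cells filament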; conditions: E. coli DRC39 delta-acrAB growth, higher = more signal, called active from +8 up or from −8 down
[9] = RPMI8226 myeloma cell viability, profiling panel, resazurin fluorescence, basal, 24 h, PK04 Diversity Set (AID 1180); conditions: higher = more signal;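 further: RPMI8826 multiple myeloma cell line at 5000 cells per well; test concentration not given here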
[10] = target: E3 ubiquitin-protein ligase XIAP (Homo sapiens) (UniProt P98170); experiment: XIAP binders, primary screen, biophysical, small-molecule microarray, fluorescence 635 nm (AID 1181); conditions: small-molecule microarray binding, higher = more signal;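 further: score merges 667 nm emission and signal to noise over triplicate slides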
E3 ubiquitin-protein ligase XIAP (Homo sapiens), sequence (P98170 whole entry, looked up): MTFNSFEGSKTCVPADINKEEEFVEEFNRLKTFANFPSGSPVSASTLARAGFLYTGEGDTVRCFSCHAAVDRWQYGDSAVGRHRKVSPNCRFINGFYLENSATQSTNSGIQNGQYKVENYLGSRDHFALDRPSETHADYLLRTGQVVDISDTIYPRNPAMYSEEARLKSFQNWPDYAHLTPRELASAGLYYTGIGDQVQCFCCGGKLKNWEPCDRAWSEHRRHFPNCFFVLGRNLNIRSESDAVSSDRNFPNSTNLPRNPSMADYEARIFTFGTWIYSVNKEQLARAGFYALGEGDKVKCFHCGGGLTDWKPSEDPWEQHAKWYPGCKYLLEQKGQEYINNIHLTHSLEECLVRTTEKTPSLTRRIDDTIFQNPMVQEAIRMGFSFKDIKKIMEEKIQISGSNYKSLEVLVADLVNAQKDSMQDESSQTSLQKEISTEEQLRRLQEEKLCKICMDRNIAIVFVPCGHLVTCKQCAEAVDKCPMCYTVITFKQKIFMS

Question: Which results are given for `C[N+](C)(C)CCCCCCNC(=O)[C@@H]1C[C@@H]2C(=O)NCC(=O)N2[C@@H]1c1cccc(OCCO)c1`?
Answer: z-score [1]: 0.597; z-score [2]: -1.33 (inactive); z-score [3]: 1.26 (inactive); composite z-score [4]: -2.3 (inactive); z-score [5]: 3.7 (inactive); z-score [6]: -0.257 (inactive); z-score [7]: -0.858 (inactive); z-score [8]: -0.765 (inactive); z-score [9]: 0.343; composite z-score [10]: 0.0192

Question: With `CC(C)C[C@@H]1NC(=O)[C@@H]2C[C@H](C(=O)NCCCC[N+](C)(C)C)[C@H](c3cccc(OCCO)c3)N2C1=O` as the compound, how does the z-score [1] read?
Answer: Its z-score is -3.45.

Question: And the z-score [2]?
Answer: Its z-score is 1.45 (inactive).

Question: And the z-score [3]?
Answer: The z-score was -0.986 (inactive).

Question: And the composite z-score [4]?
Answer: Its composite z-score is -29 (active).

Question: What about the z-score [5] of the same compound?
Answer: Its z-score is 1.3 (inactive).

Question: What about the z-score [6] of the same compound?
Answer: The z-score was 0.958 (inactive).

Question: And the z-score [7]?
Answer: Its z-score is -0.234 (inactive).

Question: What about the z-score [8] of the same compound?
Answer: The z-score was -0.667 (inactive).

Question: What about the z-score [9] of the same compound?
Answer: Its z-score is -1.16.

Question: What about the composite z-score [10] of the same compound?
Answer: Its composite z-score is -0.127.

Question: For `CCN(CC)c1ccc(N2CC=CC34O[C@@H]5/C=C\CCCOC(=O)C5[C@H]3C(=O)N(CCCCCO)[C@@H]4C2=O)cc1` (stereo not given in full), which z-score [1] is on record?
Answer: Its z-score is -0.162.

Question: And the z-score [2]?
Answer: Its z-score is -0.606 (inactive).

Question: What about the z-score [3] of the same compound?
Answer: The z-score was 0.361 (inactive).

Question: What about the composite z-score [4] of the same compound?
Answer: Its composite z-score is -0.706 (inactive).

Question: And the z-score [5]?
Answer: Its z-score is -0.553 (inactive).

Question: And the z-score [6]?
Answer: Its z-score is -0.27 (inactive).

Question: What about the z-score [7] of the same compound?
Answer: Its z-score is -0.388 (inactive).

Question: What about the z-score [8] of the same compound?
Answer: The z-score was -0.241 (inactive).

Question: What about the z-score [9] of the same compound?
Answer: The z-score was 0.681.

Question: And the composite z-score [10]?
Answer: The composite z-score was -0.0264.

Question: Which z-score [1] does the source give for `COc1cccc(C[C@H]2C[C@@H](CO[Si](C(C)C)(C(C)C)C(C)C)N3C(=O)[C@]4(C(C)=O)O[C@]23[C@H]2C(=O)N(C)C(=O)[C@H]24)c1` here?
Answer: The z-score was -1.03.

Question: And the z-score [2]?
Answer: Its z-score is 2.01 (inactive).

Question: What about the z-score [3] of the same compound?
Answer: Its z-score is -0.713 (inactive).

Question: What about the composite z-score [4] of the same compound?
Answer: Its composite z-score is 0.564 (inactive).

Question: What about the z-score [5] of the same compound?
Answer: The z-score was 1.32 (inactive).

Question: And the z-score [6]?
Answer: Its z-score is 0.979 (inactive).

Question: What about the z-score [7] of the same compound?
Answer: Its z-score is -0.356 (inactive).

Question: What about the z-score [8] of the same compound?
Answer: Its z-score is -0.152 (inactive).

Question: And the z-score [9]?
Answer: Its z-score is -2.81.

Question: And the composite z-score [10]?
Answer: Its composite z-score is 0.0264.

Question: For `Cc1cc(C)c(C(O)C2C=CC3C(=O)N(c4ccccc4)C(=O)C3N2Nc2ccccc2)c(C)c1` (stereo not given), which z-score [1] is on record?
Answer: The z-score was -0.156.

Question: And the z-score [2]?
Answer: The z-score was 0.439 (inactive).

Question: What about the z-score [3] of the same compound?
Answer: Its z-score is -0.307 (inactive).

Question: What about the composite z-score [4] of the same compound?
Answer: Its composite z-score is 0.224 (inactive).

Question: And the z-score [5]?
Answer: Its z-score is 1.14 (inactive).

Question: What about the z-score [6] of the same compound?
Answer: The z-score was 0.292 (inactive).

Question: What about the z-score [7] of the same compound?
Answer: The z-score was -0.297 (inactive).

Question: What about the z-score [8] of the same compound?
Answer: The z-score was 0.445 (inactive).

Question: What about the z-score [9] of the same compound?
Answer: Its z-score is -0.0598.

Question: And the composite z-score [10]?
Answer: The composite z-score was 0.0542.

Question: For `COC(=O)C(CC#Cc1ccc2c(c1)[C@]1(C(=O)N2)[C@H](c2ccc(O)cc2)N2[C@H](c3ccccc3)[C@H](c3ccccc3)OC(=O)[C@H]2[C@@H]1C(N)=O)C(=O)OC`, which z-score [1] is on record?
Answer: The z-score was 1.09.

Question: What about the z-score [2] of the same compound?
Answer: Its z-score is -0.773 (inactive).

Question: And the z-score [3]?
Answer: Its z-score is 0.455 (inactive).

Question: And the composite z-score [4]?
Answer: Its composite z-score is 0.133 (inactive).

Question: What about the z-score [5] of the same compound?
Answer: The z-score was 1.28 (inactive).

Question: What about the z-score [6] of the same compound?
Answer: Its z-score is -0.864 (inactive).

Question: What about the z-score [7] of the same compound?
Answer: The z-score was 1.68 (inactive).

Question: And the z-score [8]?
Answer: The z-score was 2.08 (inactive).

Question: What about the z-score [9] of the same compound?
Answer: Its z-score is 1.1.

Question: And the composite z-score [10]?
Answer: Its composite z-score is 0.153.

Question: Which z-score [1] does the source give for `CCCC=C(CCC)[C@@H](NS(=O)(=O)CC)c1ccccc1` here?
Answer: Its z-score is 0.281.

Question: And the z-score [2]?
Answer: The z-score was 1.32 (inactive).

Question: What about the z-score [3] of the same compound?
Answer: Its z-score is -0.364 (inactive).

Question: What about the composite z-score [4] of the same compound?
Answer: The composite z-score was -0.317 (inactive).

Question: And the z-score [5]?
Answer: Its z-score is 0.302 (inactive).

Question: What about the z-score [6] of the same compound?
Answer: The z-score was 0.462 (inactive).

Question: What about the z-score [7] of the same compound?
Answer: The z-score was -1.1 (inactive).

Question: And the z-score [8]?
Answer: The z-score was -0.0887 (inactive).

Question: And the z-score [9]?
Answer: The z-score was -0.745.

Question: And the composite z-score [10]?
Answer: The composite z-score was 0.23.

Question: Which results are given for `O=C1c2ccccc2[C@](Cc2ccccc2I)(C(=O)NCC(F)(F)F)[C@H](c2ccc(CO)cc2)N1Cc1ccccc1`?
Answer: z-score [1]: 0.846; z-score [2]: -0.895 (inactive); z-score [3]: -0.277 (inactive); composite z-score [4]: -0.537 (inactive); z-score [5]: -0.0344 (inactive); z-score [6]: 0.0123 (inactive); z-score [7]: 0.496 (inactive); z-score [8]: 1.07 (inactive); z-score [9]: 0.675; composite z-score [10]: -0.0962

Question: For `COC(=O)c1ccc(OC)c(/C=C\CC(CCc2ccccc2)OC(=O)c2ccncc2)c1` (stereo not given), which z-score [1] is on record?
Answer: Its z-score is 0.263.

Question: And the z-score [2]?
Answer: The z-score was 0.0069 (inactive).

Question: And the z-score [3]?
Answer: The z-score was 0.472 (inactive).

Question: What about the composite z-score [4] of the same compound?
Answer: The composite z-score was -3.1 (inactive).

Question: And the z-score [5]?
Answer: Its z-score is 0.0619 (inactive).

Question: What about the z-score [6] of the same compound?
Answer: Its z-score is -0.0204 (inactive).

Question: What about the z-score [7] of the same compound?
Answer: The z-score was 0.0514 (inactive).

Question: And the z-score [8]?
Answer: The z-score was -0.379 (inactive).

Question: What about the z-score [9] of the same compound?
Answer: Its z-score is 1.24.

Question: And the composite z-score [10]?
Answer: Its composite z-score is 2.62.

Question: With `CC(=O)NCCCC[C@@H]1NC(=O)[C@@H]2C[C@H](C(=O)NCCCC[N+](C)(C)C)[C@H](c3cccc(OCCO)c3)N2C1=O` as the compound, how does the z-score [1] read?
Answer: The z-score was -0.44.

Question: And the z-score [2]?
Answer: The z-score was 1.41 (inactive).

Question: And the z-score [3]?
Answer: The z-score was -1.56 (inactive).

Question: And the composite z-score [4]?
Answer: The composite z-score was -22.3 (active).

Question: What about the z-score [5] of the same compound?
Answer: Its z-score is 0.876 (inactive).

Question: What about the z-score [6] of the same compound?
Answer: Its z-score is 0.954 (inactive).

Question: What about the z-score [7] of the same compound?
Answer: Its z-score is -0.0845 (inactive).

Question: What about the z-score [8] of the same compound?
Answer: Its z-score is -0.629 (inactive).

Question: And the z-score [9]?
Answer: Its z-score is -0.803.

Question: And the composite z-score [10]?
Answer: Its composite z-score is 0.142.

Question: What does the source list for `C[C@H]1NC(=O)C([C@@H](C)OCc2ccccc2)NC(=O)[C@@]23C(=O)N[C@@H](Cc4ccccc4)C2[C@H](C)[C@@]2(C)O[C@H]2C3/C=C/CC/C=C/CNC1=O` (stereo not given in full)?
Answer: z-score [1]: -1.3; z-score [2]: -0.782 (inactive); z-score [3]: 0.737 (inactive); composite z-score [4]: 0.855 (inactive); z-score [5]: -0.766 (inactive); z-score [6]: 0.604 (inactive); z-score [7]: 1.36 (inactive); z-score [8]: 0.336 (inactive); z-score [9]: 0.189; composite z-score [10]: 0.13
